This note sets out measurements from PubChem BioAssay (EPA / NIEHS).

Calls of active or inactive are those of the source. Rule for the calls: active = hit-call score of the fitted dose curve at least 0.9, where 1 is the maximum; inactive = score below 0.9.

CCAAT/enhancer-binding protein beta (Homo sapiens), sequence (P17676 whole entry, looked up): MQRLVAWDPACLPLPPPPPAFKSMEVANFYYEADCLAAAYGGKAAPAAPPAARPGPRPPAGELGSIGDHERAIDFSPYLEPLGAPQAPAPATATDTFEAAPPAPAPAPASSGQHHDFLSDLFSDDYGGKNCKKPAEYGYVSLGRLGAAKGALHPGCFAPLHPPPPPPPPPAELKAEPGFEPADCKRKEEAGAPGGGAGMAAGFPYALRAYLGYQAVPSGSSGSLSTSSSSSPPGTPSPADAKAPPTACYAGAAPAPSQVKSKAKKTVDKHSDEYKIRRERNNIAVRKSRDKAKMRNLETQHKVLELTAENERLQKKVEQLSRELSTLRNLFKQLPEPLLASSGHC

For this test, the target named is CCAAT/enhancer-binding protein beta (Homo sapiens) (UniProt P17676). The test is described as follows: ATG_C_EBP_CIS: Attagene CIS-FACTORIAL HepG2 Assay for human CCAAT/Enhancer Binding Protein (C/EBP) beta (AID 2282927). The note with it: HepG2 Attagene cis-factorial transcription factor reporter; actives raise or lower the signal. How it is done:
ATG_CIS is a cell-based, multiplexed-readout assay that uses HepG2, a human liver cell line, with measurements taken at 24 hours after chemical dosing in a 24-well plate.ATG_C_EBP_CIS is one of 52 assay component(s) measured or calculated from the ATG_CIS assay. It is designed to make measurements of mRNA induction, a form of inducible reporter, as detected with fluorescence intensity signals by Reverse transcription polymerase chain reaction (RT-PCR) and Capillary electrophoresis technology.Data from the assay component ATG_C_EBP_CIS was analyzed into 1 assay endpoint. This assay endpoint, ATG_C_EBP_CIS, was analyzed with bidirectional fitting relative to DMSO as the negative control and baseline of activity. Using a type of inducible reporter, measures of mRNA for gain or loss-of-signal activity can be used to understand the reporter gene at the transcription factor-level as they relate to the gene CEBPB. Furthermore, this assay endpoint can be referred to as a primary readout, because this assay has produced multiple assay endpoints where this one serves a reporter gene function. To generalize the intended target to other relatable targets, this assay endpoint is annotated to the dna binding intended target family, where the subfamily is basic leucine zipper.
Human liver HepG2 cells are transiently transfected with multiple reporter transcription units (MRTUs) in 6-well plates using FuGene 6 reagent (Roche; 3 ml FuGene/1 mg DNA). The MRTU constructs are regulated by a cis-regulating element (promoter). […] A major difference between the CIS and TRANS system is that in CIS activities of endogenous TFs are measured, whereas the TRANS assay evaluates changes in activities of exogenous, chimeric NR-Gal4 proteins. […] At the end of 24 hour incubation, total RNA was isolated using TriZol reagent (Invitrogen). The isolated RNA is then reverse-transcribed using oligo(dT) primer and Mo-MLV reverse transcriptase (Invitrogen) with DNAse I (Ambion) treatment for 30 min. The one-tenth of the produced cDNA was amplified by PCR using Taq DNA polymerase (Invitrogen) and two reporter sequence-specific primers. The PCR products were fluorescently labeled by primer extension with 6-arboxyfluorescein (6-FAM) 5'-labeled reporter sequence-specific primer (2 min at 95 C, 20 s at 68 C and 10 min at 72 C) and these products were digested with 5U of HpaI (New England Biolabs) for 2h at 37 C. The fragments were purified using Qiaquick PCR columns (Qiagen), analyzed on an ABI 3130xL genetic analyzer (Applied Biosystems) with peak positions identified by using a set of X-rhodamine (ROX)-labeled MapMarker1000 molecular weight standards (BioVentures). The raw capillary electrophoresis data was processed using Attagraph software (Attagene).
For the compound `CC(=O)OC(C)(C)C1CC=C(C)CC1` (stereo not given), the outcome was inactive.

`ClCCOCCOCCCl`: the result was inactive. On to `CCCCCCCCOC(C)=O`, for which the result was inactive. With `CCCC[N+](C)(CCCC)CCCC`, the outcome was inactive. `C=C(C)C(=O)OCCN(C)C`: the outcome was inactive. For `CN(C)c1ccc(C=O)cc1` the value was “inactive”; for `CCCCCCCCSCc1cc(C)c(O)c(CSCCCCCCCC)c1`, “inactive”; for `CCOC(=O)C=Cc1ccccc1`, “inactive”. `CC(=O)CCC=C(C)CCC=C(C)C`: the outcome was inactive. Take `CCCCOCCOCCO`: the outcome was inactive. For the compound `CC(C)OB(OC(C)C)OC(C)C`, the result was inactive. `O=C(O)c1cccc(Cl)n1`: the outcome was inactive. For `N#CCCCC(C#N)CCC#N` (stereo not given), the outcome was inactive. Turning to `COC(=O)c1ccc(C(=O)OC)cc1`, the result was inactive. For `CC(C)(O)CCc1ccccc1` the value was “inactive”; for `CC(=O)CC(C)(C)C1CCCCC1`, “inactive”; for `CC(C)(C)c1ccc(S)cc1`, “inactive”. On to `CC(CCO)CC(C)(C)C` (stereo not given), for which the result was inactive. Take `CC(=N[Si](C)(C)C)O[Si](C)(C)C`: the outcome was inactive.

Turning to `NC(=O)c1cccnc1`, the result was inactive. Turning to `CCCCCC1C(=O)CCC1CC(=O)OC` (stereo not given), the outcome was inactive.

For `CC1COC(=O)O1` (stereo not given), the result was inactive. For the compound `CC1(C)CC(=O)CC(C)(C)N1`, the outcome was inactive. Turning to `CCOC(=O)CC(C)C`, the outcome was inactive. As for `CC/C=C\CCOC(C)OCC` (stereo not given), the entry is “inactive”; as for `N#CCCNCCC#N`, “inactive”; as for `CCCCC/C=C\C=C\C(=O)OCC`, “inactive”. `CCOc1ccc(NC(C)=O)cc1`: the result was inactive. As for `c1coc(CNc2ncnc3nc[nH]c23)c1`, the outcome was inactive.

Turning to `CC1(C)CC(N)CC(C)(CN)C1` (stereo not given), the outcome was inactive.

Turning to `CCCCC(CC)COCCO` (stereo not given), the outcome was inactive.

For `c1ccc(Cc2ccccc2)cc1`, the result was inactive. `CCCCOC(=O)C(C)OC(=O)CCC` (stereo not given): the result was inactive. On to `CC(=O)OC/C=C(C)/C=C/C=C(C)/C=C/C1=C(C)CCCC1(C)C`, for which the outcome was inactive. In the case of `NC(N)=NC(N)=NCCc1ccccc1`, the result was inactive. For the compound `NC(=O)c1c(Cl)cccc1Cl`, the outcome was inactive. Take `O=C(C=Cc1ccccc1)OCCCc1ccccc1`: the outcome was inactive. Turning to `Brc1cc(Br)cc(Br)c1`, the outcome was inactive. In the case of `CC(=O)c1ccc(C)cc1`, the result was inactive. With `S=c1[nH][nH]c(=S)s1`, the result was inactive.
